# The supplement of paper PMC4206461
# A number with no mark means an inactive call.
# Test system: Pseudomonas aeruginosa PA14 dppA1-A5 penta mutant + pBBR5.DppA1 (PA14_58350)
# Assay: respiration area under curve with compound as sole nitrogen source, 24 h (OmniLog AUC (arbitrary units)); higher = more respiration / better utilisation as nitrogen source, active = 2000 or more
# Experimental: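 Biolog Phenotype MicroArray plates PM6-PM8: each di/tripeptide is the sole nitrogen source. Tetrazolium reduction was read in the OmniLog for 24 h at 37°C and summarised as area under the respiration curve (arbitrary units). Values below 2000 count as no respiration. Strain is the SBP penta mutant complemented with DppA1 on a plasmid under its native promoter. Lys/His/Cys peptides are excluded.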
row,Structure (SMILES),respiration area under curve
1,NC(CO)C(=O)NC(CCC(=O)O)C(=O)O (centres undefined) (plate: PM8),3950 (active)
2,C[C@H](N)C(=O)N[C@@H](CCC(=O)O)C(=O)O (plate: PM6),6760 (active)
3,NC(=O)C[C@H](NC(=O)[C@@H](N)CO)C(=O)O (plate: PM8),10900 (active)
4,NC(=O)CC[C@H](NC(=O)[C@@H](N)CCC(N)=O)C(=O)O (plate: PM6),6630 (active)
5,CC(C)[C@@H](NC(=O)CN)C(=O)O (plate: PM8),0
6,CC(C)C[C@H](N)C(=O)NCC(=O)O (plate: PM6),5940 (active)
7,N[C@@H](CC(=O)O)C(=O)N[C@@H](CC(=O)O)C(=O)O (plate: PM6),197
8,CC[C@H](C)[C@H](NC(=O)[C@@H](N)CCCN=C(N)N)C(=O)O (plate: PM6),8150 (active)

# Test system: Pseudomonas aeruginosa PA14 wild type
# Assay: as above
# Experimental: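 Biolog Phenotype MicroArray plates PM6-PM8: each di/tripeptide is the sole nitrogen source (IF-0 medium with succinate/ferric citrate and dye mix A). Tetrazolium reduction was read in the OmniLog every 15 min for 24 h at 37°C and summarised as area under the respiration curve (arbitrary units). The paper counts values below 2000 as no respiration and above 8000 as solid respiration. Replicate datasets are averaged.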
row,Structure (SMILES),respiration area under curve
1,N[C@@H](CO)C(=O)N[C@@H](CO)C(=O)O (plate: PM7),8860 (active)
2,O=C(O)[C@H](Cc1c[nH]c2ccccc12)NC(=O)[C@@H]1CCCN1 (plate: PM8),1260
3,C[C@H](NC(=O)[C@@H]1CCCN1)C(=O)O (plate: PM7),8890 (active)
4,C[C@@H](O)[C@H](N)C(=O)N[C@@H](CCC(N)=O)C(=O)O (plate: PM8),12100 (active)
5,C[C@H](NC(=O)[C@@H](N)CCC(=O)O)C(=O)O (plate: PM8),9190 (active)
6,CC[C@H](C)[C@H](N)C(=O)N[C@@H](Cc1c[nH]c2ccccc12)C(=O)O (plate: PM6),1090
7,N[C@@H](Cc1ccc(O)cc1)C(=O)N[C@@H](Cc1ccccc1)C(=O)O (plate: PM7),6680 (active)
8,NC(=O)C[C@H](N)C(=O)N[C@@H](CCC(=O)O)C(=O)O (plate: PM6),5930 (active)
9,NC(N)=NCCC[C@H](N)C(=O)N[C@@H](CO)C(=O)O (plate: PM6),9350 (active)
10,NCC(=O)NCC(=O)NCC(=O)O (plate: PM8),7740 (active)
11,N[C@@H](Cc1c[nH]c2ccccc12)C(=O)N[C@@H](CCC(=O)O)C(=O)O (plate: PM7),633
12,N[C@@H](CO)C(=O)N[C@@H](Cc1ccccc1)C(=O)O (plate: PM7),7090 (active)
13,NC(CO)C(=O)NC(CCC(=O)O)C(=O)O (centres undefined) (plate: PM8),5470 (active)
14,NC(=O)CC[C@H](NC(=O)[C@@H](N)CO)C(=O)O (plate: PM8),9860 (active)
15,N[C@@H](CCC(=O)O)C(=O)N[C@@H](CC(=O)O)C(=O)O (plate: PM6),12
16,C[C@H](N)C(=O)N[C@@H](CCC(=O)O)C(=O)O (plate: PM6),7840 (active)

row,Structure (SMILES),respiration area under curve
1,C[C@H](N)C(=O)N[C@H](C(=O)O)[C@@H](C)O (plate: PM6),6750 (active)
2,CC[C@H](C)[C@H](N)C(=O)N1CCC[C@H]1C(=O)O (plate: PM6),7460 (active)
3,CC(C)C[C@H](NC(=O)[C@@H](N)Cc1c[nH]c2ccccc12)C(=O)O (plate: PM7),3760 (active)
4,NC(N)=NCCC[C@H](N)C(=O)N[C@@H](Cc1ccccc1)C(=O)O (plate: PM6),9420 (active)
5,NC(=O)C[C@H](NC(=O)[C@@H](N)CO)C(=O)O (plate: PM8),12500 (active)
6,CSCC[C@H](N)C(=O)N[C@@H](CCC(N)=O)C(=O)O (plate: PM7),9160 (active)
7,CC(C)C[C@H](NC(=O)[C@@H](N)[C@@H](C)O)C(=O)O (plate: PM7),7920 (active)
8,CSCC[C@H](N)C(=O)N[C@H](C(=O)O)[C@@H](C)O (plate: PM8),4350 (active)
9,CC[C@H](C)[C@H](N)C(=O)NCC(=O)O (plate: PM6),4940 (active)
10,NC(=O)CC[C@H](NC(=O)[C@@H](N)CCC(N)=O)C(=O)O (plate: PM6),8430 (active)
11,CC(C)[C@@H](NC(=O)CN)C(=O)O (plate: PM8),0
12,CC(C)C[C@H](N)C(=O)NCC(=O)O (plate: PM6),8220 (active)
13,N[C@@H](CC(=O)O)C(=O)N[C@@H](CC(=O)O)C(=O)O (plate: PM6),119
14,CC(C)C[C@H](NC(=O)[C@@H](N)Cc1ccc(O)cc1)C(=O)O (plate: PM7),7880 (active)
15,CC(C)[C@H](NC(=O)[C@@H](N)CCCN=C(N)N)C(=O)O (plate: PM6),8950 (active)
